Assay outcomes as filed in PubChem BioAssay.
Shown are actives, neighbours in structure and some others; about 32% of the full set was active somewhere.
CYP2C19 activ – human CYP2C19 activators, primary screen, biochemical, luminescence | recombinant CYP2C19, luciferin-H EGE luminescence; hits give high values; 0 = fully inhibited enzyme, 1 = untreated enzyme | AID 1025, 2008 | Cytochrome P450 2C19 (Homo sapiens), P33261 | activation factor at 5 µM | 96,000 tested, under 10 active;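 active means activation factor of at least 2 at 5 µM in the primary screen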;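 further: 0 = wells with 2.5 mM tranylcypromine and 1 = vehicle-only wells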
CYP2C9 inhib – blockers of cytochrome P450 2C9 activity – biochemical, luminescence, ADME assay, primary screen | CYP2C9 Supersomes, luciferin-H conversion | inhibition, % at 5 µM | AID 777, 2007 | 96,000 compounds, 20% hits;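 active means blocking of liver enzyme CYP2C9 beyond about 50% at 5 µM, limit read from the data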
Target sequence (P11712 whole entry, looked up): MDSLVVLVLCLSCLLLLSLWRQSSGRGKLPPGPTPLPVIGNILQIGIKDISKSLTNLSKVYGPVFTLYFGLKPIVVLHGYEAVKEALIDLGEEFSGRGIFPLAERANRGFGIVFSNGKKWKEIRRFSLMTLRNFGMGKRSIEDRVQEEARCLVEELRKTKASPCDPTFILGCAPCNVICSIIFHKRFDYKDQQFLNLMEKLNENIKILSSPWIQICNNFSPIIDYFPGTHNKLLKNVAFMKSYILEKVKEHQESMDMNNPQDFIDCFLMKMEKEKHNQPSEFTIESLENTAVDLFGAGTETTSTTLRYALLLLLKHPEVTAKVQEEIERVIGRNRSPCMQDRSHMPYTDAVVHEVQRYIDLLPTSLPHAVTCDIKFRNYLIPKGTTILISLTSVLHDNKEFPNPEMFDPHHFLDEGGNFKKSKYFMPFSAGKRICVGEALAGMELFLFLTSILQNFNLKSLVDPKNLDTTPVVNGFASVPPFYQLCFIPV
PostGolgi ctrl – growth inhibition of yeast control strain, primary screen, counter-screen for post-Golgi transport modulator project | efflux-deficient yeast background strain, growth absorbance A615, 16 h | inhibition, % at 10 µM | 98,000 compounds, 5% hits
PostGolgi yeast – phenotypic screen on post-Golgi transport, primary screen. post-Golgi transport phenotypic cell assay. inhibition, % at 10 µM. 98,000 compounds, 0.9% hits;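 further: yeast cells grown in 1536-well plates; yeast grown about 18 h at 30C before absorbance read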
CYP2C19 inh – blockers of cytochrome P450 2C19 activity – biochemical, luminescence, ADME assay, primary screen; 96,000 compounds, 21% hits; AID 778, 2007; CYP2C19 Supersomes, luciferin-H EGE luminescence, 30 min; inhibition, % at 5 µM; P33261;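 active means CYP2C19 inhibition above a set limit at 5 µM in the primary screen, cut at about 50% in these data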;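 further: plate controls were negative control wells for no effect and 2.5 mM tranylcypromine positive control for full effect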
CYP2C9 act – human CYP2C9 activators, primary screen, biochemical, luminescence; Cytochrome P450 2C9 (Homo sapiens), P11712; 96,000 compounds, 1.4% hits; recombinant CYP2C9, luciferin-H conversion; hits give high values; factor 1 = untreated enzyme, 0 = blocked; activation factor at 5 µM; AID 1024, 2008;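 active means activation factor of 2 or more for CYP2C9 at a 5 µM dose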;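 further: 0 = sulfaphenazole-blocked wells and 1 = vehicle-only wells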
Numbers without * were called inactive. Unless noted, no stated cut-off is given here; in the data, active means inhibition above about 30%; inactive means the rest.

What do the screens show for `CCC(Oc1ccccc1)C(=O)Nc1nc2ccccc2[nH]1` (stereo unspecified)?
CYP2C19 activ: 0.7; CYP2C9 inhib: 52*; PostGolgi ctrl: 8; PostGolgi yeast: -1; CYP2C19 inh: 32; CYP2C9 act: 0.5

How did Cc1ccc(Cn2nnc3c(=O)[nH]c(C4CCN(S(=O)(=O)c5ccccc5)CC4)nc32)cc1 do in these assays?
CYP2C19 activ: 0.7; CYP2C9 inhib: 79*; PostGolgi ctrl: -3; PostGolgi yeast: 2; CYP2C19 inh: 31; CYP2C9 act: 0.2

Results for CCOC(=O)Cn1c2c(c(=N)c3c1CCC3)CCC2 ?
CYP2C19 activ: 1; CYP2C9 inhib: 0; PostGolgi ctrl: -7; PostGolgi yeast: 15; CYP2C19 inh: -3; CYP2C9 act: 1

Results for O=C(O)CCCC(=O)Nc1nc(-c2ccccc2)cs1 ?
CYP2C19 activ: 0.9; CYP2C9 inhib: 0; PostGolgi ctrl: 10; PostGolgi yeast: -4; CYP2C19 inh: 10; CYP2C9 act: 1

How did Cc1nc2sc(C(c3cccs3)N3CCC4(CC3)OCCO4)c(O)n2n1 (stereo unspecified) do in these assays?
PostGolgi ctrl: 6; PostGolgi yeast: 2

Results for Cc1cc(=O)[nH]c2c1c(C)nn2C1CCOC(C)(C)C1 (stereo unspecified) ?
CYP2C19 activ: 1.1; CYP2C9 inhib: -7; PostGolgi ctrl: -2; PostGolgi yeast: -19; CYP2C19 inh: -6; CYP2C9 act: 1.1

How did COC(=O)c1ccc(C2CC(=O)Nc3cc(OC)c(OC)c(OC)c32)cc1 (stereo unspecified) do in these assays?
CYP2C19 activ: 0.1; CYP2C9 inhib: 88*; PostGolgi ctrl: 10; PostGolgi yeast: 2; CYP2C19 inh: 93*; CYP2C9 act: 0.1

Results for Cc1ccc(-c2noc(CN(C(=O)Cc3ccccc3)C(C)C)n2)cc1 ?
CYP2C19 activ: 0.3; CYP2C9 inhib: 78*; PostGolgi ctrl: 16; PostGolgi yeast: -4; CYP2C19 inh: 74*; CYP2C9 act: 0.2

Results for Cc1ccc(S(=O)(=O)NC(CC(=O)NCc2ccco2)c2ccco2)cc1 (stereo unspecified) ?
CYP2C19 activ: 0.5; CYP2C9 inhib: -31; PostGolgi ctrl: -9; PostGolgi yeast: -7; CYP2C19 inh: 48; CYP2C9 act: 1.3

Results for Oc1ccc(-c2n[nH]c(=S)n2Cc2ccco2)cc1 ?
CYP2C19 activ: 0.7; CYP2C9 inhib: 68*; PostGolgi ctrl: 5; PostGolgi yeast: 14; CYP2C19 inh: 31; CYP2C9 act: 0.3

What do the screens show for `O=C(CN1C(=O)c2ccccc2C1=O)N1CCOCC1`?
CYP2C19 activ: 0.9; CYP2C9 inhib: 15; PostGolgi ctrl: 3; PostGolgi yeast: 0; CYP2C19 inh: 10; CYP2C9 act: 0.8

How did CO/N=C\C(=N\Nc1ccc(OC)cc1)C(=O)c1ccccc1 do in these assays?
CYP2C19 activ: 0.7; CYP2C9 inhib: 44; PostGolgi ctrl: 0; PostGolgi yeast: -4; CYP2C19 inh: 30; CYP2C9 act: 0.6

Results for COc1ccc(S(=O)(=O)Nc2ccc(C(F)(F)F)cc2)cc1OC ?
CYP2C19 activ: 0; CYP2C9 inhib: 62*; PostGolgi ctrl: 11; PostGolgi yeast: 3; CYP2C19 inh: 99*; CYP2C9 act: 0.4

Results for Cc1csc2nc(CNS(=O)(=O)c3ccc4c(c3)CCCC4)cn12 ?
CYP2C19 activ: 0.5; CYP2C9 inhib: -103; PostGolgi ctrl: 4; PostGolgi yeast: -6; CYP2C19 inh: 54*; CYP2C9 act: 2*

How did COCCn1c(=S)[nH]c2cc(C(=O)N3CCc4ccccc43)ccc2c1=O do in these assays?
CYP2C19 activ: 1.2; CYP2C9 inhib: -3; PostGolgi ctrl: 96*; PostGolgi yeast: -14; CYP2C19 inh: -15; CYP2C9 act: 1

How did Cc1cc2nc(C)n(CCCNC(=O)Nc3ccc(F)cc3)c2cc1C do in these assays?
CYP2C19 activ: 0.7; CYP2C9 inhib: 60*; PostGolgi ctrl: -10; PostGolgi yeast: 9; CYP2C19 inh: 30; CYP2C9 act: 0.4

What do the screens show for `COc1ccccc1NC(=O)c1sc2ncn(Cc3ccc(C)cc3)c(=O)c2c1C`?
CYP2C19 activ: 0.2; CYP2C9 inhib: -42; PostGolgi ctrl: 2; PostGolgi yeast: 16; CYP2C19 inh: 84*; CYP2C9 act: 1.4

Results for CCOC(=O)c1cccc(Nc2ncnc3ccc(C)cc23)c1 ?
CYP2C19 activ: 0.4; CYP2C9 inhib: 50; PostGolgi ctrl: 4; PostGolgi yeast: -10; CYP2C19 inh: 56*; CYP2C9 act: 0.5

What do the screens show for `CCOC(=O)CNC(=O)CSc1ncnc2c1cnn2Cc1ccccc1`?
CYP2C19 activ: 0.8; CYP2C9 inhib: -10; PostGolgi ctrl: 6; PostGolgi yeast: -4; CYP2C19 inh: 23; CYP2C9 act: 1.1

Results for Cc1ccc2nc(N3CCN(C(=O)c4cccs4)CC3)c(C#N)cc2c1 ?
CYP2C19 activ: 0.7; CYP2C9 inhib: 41; PostGolgi ctrl: 13; PostGolgi yeast: 2; CYP2C19 inh: 30; CYP2C9 act: 0.6

What do the screens show for `COC(=O)c1c(F)c(F)c(N2CCOCC2)c(F)c1F`?
CYP2C19 activ: 0.7; CYP2C9 inhib: 6; PostGolgi ctrl: 6; PostGolgi yeast: -7; CYP2C19 inh: 33; CYP2C9 act: 0.9

How did O=C(Nc1ccc(Cn2cccn2)cc1)c1ccc(COc2ccccc2Br)cc1 do in these assays?
CYP2C19 activ: 1; CYP2C9 inhib: 36; PostGolgi ctrl: 32*; PostGolgi yeast: -8; CYP2C19 inh: 4; CYP2C9 act: 0.6

How did CCC1C(O)=C(c2ccccn2)C(=N)N1c1ccccc1 (stereo unspecified) do in these assays?
CYP2C19 activ: 0.7; CYP2C9 inhib: 6; PostGolgi ctrl: 1; PostGolgi yeast: 1; CYP2C19 inh: 32; CYP2C9 act: 0.9

What do the screens show for `CCN1C(=O)NC(c2cccnc2)C(C(=O)OC)=C1C` (stereo unspecified)?
CYP2C19 activ: 1; CYP2C9 inhib: 1; PostGolgi ctrl: 9; PostGolgi yeast: 2; CYP2C19 inh: 0; CYP2C9 act: 1

Results for O=C1CC(N2CCN(c3ccccc3)CC2)C(=O)N1CCc1ccccc1 (stereo unspecified) ?
CYP2C19 activ: 0.9; CYP2C9 inhib: 6; PostGolgi ctrl: 0; PostGolgi yeast: 4; CYP2C19 inh: 10; CYP2C9 act: 0.9

How did CCCOC(=O)CSc1nc(N)c(C#N)c(CC)c1C#N do in these assays?
CYP2C19 activ: 0.8; CYP2C9 inhib: 4; PostGolgi ctrl: 7; PostGolgi yeast: -1; CYP2C19 inh: 25; CYP2C9 act: 1
